# SARS PLP yeast: qHTS of Yeast-based Assay for SARS-CoV PLP | actives 0.19% (n = 330,000) | AID 485353, 2010 | Potency, µM (top dose mostly 32.9 µM), inactives show top-dose activity, positive = growth rescue, usual class: activators | S. cerevisiae expressing SARS-CoV PLpro, growth rescue; calls by dose curve; also: potency is read from the fitted curve at half-maximal effect; 0% is about no effect; nearly all actives have a fitted effect of over 55% in size
# Pf growth 96h: Primary qHTS for delayed death inhibitors of the malarial parasite plastid, 96 hour incubation; actives 6.9% (n = 320,000); AID 504834, 2011; P. falciparum luciferase reporter growth, 96 h; Potency, µM (series often up to 28.7 µM), for the others: at the top dose activity change, negative = inhibition, most hits filed as inhibitors; also: potency is read from the fitted curve at half-maximal effect; % is scaled to controls: 0 for no effect and ±100 for the full control effect
#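 Two parasite generations (96 h, 37 C, 5% CO2) of compound exposure in infected erythrocytes (0.05% parasitemia, 2% hematocrit). Luciferase-reporter P. falciparum; decreased luminescence indicates inhibited growth, aimed at apicoplast-acting delayed death.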
# Shiga toxin inh: A qHTS for Small Molecule Inhibitors of Shiga Toxin | Vero cells, Shiga toxin protein synthesis inhibition reporter | inhibition, % at 38.7 µM | actives 9.2% (n = 290,000) | AID 2315, 2010; in the data active = inhibition mostly above about 28%, no sharp cut-off; inactive = mostly below about 43%; also: 0% is about no effect
# AMA1-RON2 inh: qHTS for Inhibitors of AMA1-RON; Towards Development of Antimalarial Drug Lead: Primary Screen. Plasmodium falciparum AMA1 (3D7) - RON2 peptide interaction. AlphaScreen AMA1-biotinylated RON2 peptide binding. Potency, µM (top dose mostly 58.2 µM), without a hit: top-dose activity change, negative = inhibition, most hits filed as inhibitors. actives 0.2% (n = 360,000). AID 720542, 2013;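 also: potency is read from the fitted curve at half-maximal effect; 0% = vehicle wells and -100% = peptide control; nearly all actives have a fitted effect of over 45% in size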
#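 AMA1 (3D7) with his tag at 25 nM final met compounds first, then biotinylated RON2 peptide at 25 nM; detection used donor plus acceptor beads, 10 µg/mL apiece, read by AlphaScreen after 30 min at room temperature.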
# Cycloheximide cs: Cycloheximide Counterscreen for Small Molecule Inhibitors of Shiga Toxin; actives 12% (n = 300,000); cell reporter, cycloheximide protein synthesis inhibition counterscreen; max response, %; AID 2314, 2010; in the data active = max response mostly above about 13%, no sharp cut-off; inactive = mostly below about 14%; also: read at 38.3 µM for the half of the compounds with a filed dose; 0% is about no effect
# Pf growth 48h: Primary qHTS for delayed death inhibitors of the malarial parasite plastid, 48 hour incubation; P. falciparum luciferase growth in erythrocytes, 48 h; Potency, µM (top dose mostly 28.7 µM), for the others: at the highest dose activity change, negative = inhibition, most hits filed as inhibitors; actives 5.9% (n = 310,000); AID 504832, 2011; also: potency is read from the fitted curve at half-maximal effect; % is scaled to controls: 0 for no effect and ±100 for the full control effect
#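 Luciferase-expressing parasites in RBCs, 2% Hct / 0.1% parasitemia final; RPMI 1640 + 0.5% Albumax; 37 C, 5% CO2, one generation; luminescence read-out, lower signal = inhibition.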
# The depositor's hits bear a star; i = inactive; ? = inconclusive; . = no result given. Hits are enriched below; roughly 19% of the tested compounds scored in any of these assays. Unless noted, calls follow the shape of the dose curve; as a rule, active = well fitted curve in the direction sought with a large enough effect; inconclusive = small, poorly fitted or top-dose-only effect, or another doubt; inactive = no such curve, though single readings can be large; an effect the other way counts as inactive or inconclusive.
SMILES,SARS PLP yeast,Pf growth 96h,Shiga toxin inh,AMA1-RON2 inh,Cycloheximide cs,Pf growth 48h
N#C/C(=C\c1ccncc1)c1nc2ccccc2[nH]1,-2.4%,-4.5%,106.2*,92.0%,31.7*,-12.2%
Cc1nc2c(ccc3c2ccc2nc(C)sc23)s1,-2.2%,26.0%,70.7*,3.4%,23.3,.
Cc1cnc(C(=O)OCC(=O)c2cc(C)n(C)c2C)cn1,-0.1%,12.2%,26.0,7.1%,12.4,-6.1%
COc1ccccc1Oc1ccc(S(=O)(=O)N2CCCCC2)cc1NC(=O)CCNC(C)=O,0.9%,5.86µM*,18.7,1.5%,8.5,11.7µM*
O=C(COc1cccc2ccccc12)NNC(=O)c1cnccn1,8.0%,?,1.8,104.2%,-5.3,?
Fc1cccc(CSc2nc3ncccc3[nH]2)c1,-14.4%,11.7µM*,94.4*,-4.1%,51.3*,?
O=C(CCNS(=O)(=O)c1ccc(Cl)cc1)NCCc1ccccc1,.,.,.,-2.5%,.,.
O=C(NCCCn1ccnc1)c1ccc(COc2ccccc2)o1,0.9%,-14.7%,.,-21.7%,.,-15.9%
CCOC(=O)CSc1nnc(Cn2c(=O)sc3ccccc32)n1-c1ccccc1C,-9.2%,14.7µM*,10.0,1.8%,4.6,4.2%
CC(C)CCNC(=O)C1CC(c2ccccc2[N+](=O)[O-])=NO1 (stereo not given),.,.,.,4.4%,.,.
CC(=O)Nc1cccc(-c2ccnc3c2CC(C)(C(=O)NCc2ccc(F)c(F)c2)O3)c1 (stereo not given),.,.,.,-16.3%,.,.
CCn1c(=O)cc(SCC(=O)Nc2cccnc2)c2ccccc21,2.6%,11.7µM*,-2.8,-1.3%,-1.2,14.0%
O=C(C1CCCN(S(=O)(=O)c2cccc3nonc23)C1)N1CCN(c2ccccc2Cl)CC1 (stereo not given),-36.9%,11.7µM*,-18.0,-25.1%,-3.6,11.7µM*
COC(=O)[C@@]1(Cc2ccc(OC)cc2)[C@H]2c3cc(C(=O)N4CCCC4)n(CCSCCO)c3C[C@H]2CN1C(=O)c1ccccc1,0.8%,1.65µM*,-7.0,-6.2%,-3.2,1.04µM*
CN(C)Cc1nc2ccccc2c(=O)n1Cc1nc(C(C)(C)C)cs1,7.4%,-18.2%,15.0,3.2%,-6.6,13.1µM*
O=C(Nc1ccccc1)/C(=C/c1ccccc1)NC(=O)c1ccco1,-1.0%,84.6%,-3.9,-0.5%,8.5,-12.1%
CCCCN(C)C(=O)c1sc2ncn(CC)c(=O)c2c1C,.,10.4µM*,66.8,1.0%,18.6,6.6%
CNc1oc(-c2ccco2)nc1C#N,4.5%,.,21.0,0.1%,0.2,11.9%
Cc1csc(NC(=O)c2cnc3ccccc3n2)n1,-0.8%,178.5%,21.6,24.4%,8.4*,44.9%
Cc1cc(C)n(CCOC(=O)c2sc3ccccc3c2Cl)n1,-4.8%,-2.7%,51.5,4.2%,18.4*,30.9%
CN1CCN(Cc2nc3ccccc3c(=O)n2Cc2nc(-c3ccc4ccccc4c3)cs2)CC1,-9.6%,?,-18.9,-21.6%,-12.7,11.7µM*
CCC(C)NC(=O)c1ccccc1NC(=O)CN(c1ccc(OC)cc1)S(C)(=O)=O (stereo not given),6.1%,-25.8%,-17.7,1.3%,-2.4,.
CC(C)(O)[C@@H]1[C@@H]2C[C@@]3(CC[C@]4(C)C(CCC5[C@@]6(C)CC[C@H](O)C(C)(C)C6CC[C@]54C)[C@@H]13)C(=O)O2 (stereo not given in full),.,.,.,9.1%,.,.
CCC(=O)N/C(=N/c1nc(C)cc(C)n1)Nc1cccc(OC)c1,4.2%,-20.2%,-17.2,-1.2%,-0.9,-9.2%
O=C(Nc1ccc(-c2csc(-c3ccccc3)n2)cc1)c1ccccc1,-4.9%,?,-10.3,-9.1%,-1.5,?
SMILES,SARS PLP yeast,Pf growth 96h,Shiga toxin inh,AMA1-RON2 inh,Cycloheximide cs,Pf growth 48h
NC(=O)N/N=C/c1c(Sc2nnnn2-c2ccccc2)nc2ccccn2c1=O,-0.6%,?,17.8,15.0%,-3.0,4.65µM*
COc1ccc(S(=O)(=O)N2CCC(C(=O)NCC3CCCO3)CC2)cc1 (stereo not given),9.4%,.,51.2*,-0.7%,7.7,16.3%
Cc1cc(Cl)nc(SCC(=O)c2ccccc2)n1,1.1%,35.9%,80.7*,4.9%,44.5*,-6.4%
COc1ccc(Cl)cc1N1C(=O)/C(=C\c2sccc2C)N=C1SCC(=O)NC1CC1,8.2%,9.28µM*,-12.6,6.1%,-2.8,.
Cn1c(CCNC(=O)c2ccco2)nc2cc(NS(=O)(=O)c3ccccc3)ccc21,-5.8%,.,-27.5,-8.7%,-5.9,?
Nc1ccc2c(c1)sc1ccccc12,-21.5%,?,81.7*,-14.0%,58.0*,-8.7%
CC(C)Nc1ccc(Cl)cc1[N+](=O)[O-],-3.6%,0.0%,-2.9,.,11.1,8.2%
NNC(=O)c1ccc(Cn2cccn2)o1,-0.7%,-6.2%,51.9*,74.8%,19.6,21.3%
COc1ccc(CNc2cccc(C)n2)c(O)c1,1.7%,232.4%,10.7,-2.7%,3.0,8.8%
COC(=O)/C=C/c1ccc2c(c1)OCO2,-0.7%,-1.9%,83.4*,6.8%,22.1*,?
COc1nc(N/N=C/c2ccccc2F)nc(N2CCCCC2)n1,2.6%,49.2%,13.7,14.4%,5.3,-2.0%
COc1ccc2c(c1)C(=O)[C@@H](O)[C@H](c1ccc(OC)c(Br)c1)O2,-10.3%,3.29µM*,42.8*,73.6%,17.9*,3.7µM*
CC(CC(=O)NCc1cccnc1)c1ccccc1 (stereo not given),-5.4%,?,3.7,-2.4%,3.7,-8.4%
CCN(CC)C(=O)Cn1cc(C(=O)C(=O)Nc2ccc3c(c2)OCCO3)c2ccccc21,5.7%,-5.9%,102.6*,-8.2%,48.2*,8.0%
COc1ccccc1/C=C/C(C)=O,-26.3%,-18.4%,1.5,-11.8%,-1.0,5.8%
CCOC(=O)c1cnc(-n2nc(C)cc2C)nc1NCCc1ccccc1,-21.8%,-8.9%,-2.8,21.4%,7.1,4.15µM*
Cc1ccc(OC(=O)c2cccc([N+](=O)[O-])c2)c(-n2nc3ccccc3n2)c1,0.5%,163.9%,12.1,-14.2%,26.7*,205.5%
O=C(CSc1nnnn1-c1ccc2c(c1)OCCO2)Nc1nc2c(s1)CCCC2,-1.9%,?,19.6,-2.0%,1.4,-24.7%
CCOC(=O)c1cnc(-n2nc(C)cc2C)nc1Nc1ccccc1OC,-6.6%,?,-5.3,.,-5.0,?
Cc1ccc(C(=O)NC(Cc2cccc(C(F)(F)F)c2)C(=O)O)cc1 (stereo not given),-0.2%,.,.,12.6%,.,.
Cc1ccsc1/C=N/N1CCOCC1,-0.2%,26.2%,13.4,-11.6%,1.8,0.0%

# Source: PubChem BioAssay
